PostGolgi ctrl – growth inhibition of yeast control strain, primary screen, counter-screen for post-Golgi transport modulator project; efflux-deficient yeast background strain, growth absorbance A615, 16 h; inhibition, % at 10 µM; 98,000 tested, 5% active; AID 738, 2007
CYP2C9 inhib – blockers of cytochrome P450 2C9 activity – biochemical, luminescence, ADME assay, primary screen. inhibition, % at 5 µM. P11712. CYP2C9 Supersomes, luciferin-H conversion. AID 777, 2007. 96,000 tested, 20% active;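 active = blocking of liver enzyme CYP2C9 beyond about 50% at 5 µM, limit read from the data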
PostGolgi yeast – phenotypic screen on post-Golgi transport, primary screen. 98,000 tested, 0.9% active. post-Golgi transport phenotypic cell assay. inhibition, % at 10 µM;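 note: yeast cells grown in 1536-well plates; yeast grown about 18 h at 30C before absorbance read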
CYP2C19 inhib – blockers of cytochrome P450 2C19 activity – biochemical, luminescence, ADME assay, primary screen; P33261; CYP2C19 Supersomes, luciferin-H EGE luminescence, 30 min; inhibition, % at 5 µM; 96,000 tested, 21% active; AID 778, 2007;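 active = CYP2C19 inhibition above a set limit at 5 µM in the primary screen, cut at about 50% in these data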;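 note: plate controls were negative control wells for no effect and 2.5 mM tranylcypromine positive control for full effect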
Target sequence (P33261 whole entry, looked up): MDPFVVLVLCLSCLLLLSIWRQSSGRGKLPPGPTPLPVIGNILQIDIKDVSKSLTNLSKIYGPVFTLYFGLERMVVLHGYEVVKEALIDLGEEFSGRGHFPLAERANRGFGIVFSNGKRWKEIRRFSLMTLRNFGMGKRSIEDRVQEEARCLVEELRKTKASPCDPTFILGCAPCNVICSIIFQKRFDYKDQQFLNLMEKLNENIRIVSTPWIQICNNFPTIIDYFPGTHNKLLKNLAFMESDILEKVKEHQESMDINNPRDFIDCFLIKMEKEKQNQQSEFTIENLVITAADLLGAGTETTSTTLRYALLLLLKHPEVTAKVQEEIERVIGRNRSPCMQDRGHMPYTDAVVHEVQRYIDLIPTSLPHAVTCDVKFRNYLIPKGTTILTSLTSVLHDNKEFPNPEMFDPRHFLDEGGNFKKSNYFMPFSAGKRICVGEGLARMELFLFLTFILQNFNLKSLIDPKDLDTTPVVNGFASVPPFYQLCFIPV
CYP2C19 act – human CYP2C19 activators, primary screen, biochemical, luminescence | Cytochrome P450 2C19 (Homo sapiens), P33261 | activation factor at 5 µM | recombinant CYP2C19, luciferin-H EGE luminescence; stronger effect = higher value; 0 = fully inhibited enzyme, 1 = untreated enzyme | 96,000 tested, under 10 active;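 active = activation factor of at least 2 at 5 µM in the primary screen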;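 note: 0 = wells with 2.5 mM tranylcypromine and 1 = vehicle-only wells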
CYP2C9 act – human CYP2C9 activators, primary screen, biochemical, luminescence; recombinant CYP2C9, luciferin-H conversion; stronger effect = higher value; factor 1 = untreated enzyme, 0 = blocked; activation factor at 5 µM; 96,000 tested, 1.4% active; AID 1024, 2008;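 active = activation factor of 2 or more for CYP2C9 at a 5 µM dose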;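 note: 0 = sulfaphenazole-blocked wells and 1 = vehicle-only wells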
An asterisk follows results filed as active. Rows were chosen to be rich in hits. Some 32% of all compounds tested hit in one or more screens of this group. Cut-off read from the data, not from the text of the source, unless noted: active = inhibition above about 30%; inactive = the rest.

What do the screens show for `COc1ccc(NC(=S)NCC2CCCO2)c(OC)c1` (stereo not given)?
PostGolgi ctrl: 5; CYP2C9 inhib: -7; PostGolgi yeast: -3; CYP2C19 inhib: 56*; CYP2C19 act: 0.4; CYP2C9 act: 1.1

How did O=C(CCn1nnc(-c2cccs2)n1)NCc1ccccc1Cl do in these assays?
PostGolgi ctrl: -2; CYP2C9 inhib: 65*; PostGolgi yeast: -3; CYP2C19 inhib: 28; CYP2C19 act: 0.7; CYP2C9 act: 0.4

How did Cc1ccccc1CSCCNC(=O)CN(c1ccc2c(c1)OCO2)S(C)(=O)=O do in these assays?
PostGolgi ctrl: 5; CYP2C9 inhib: 56*; PostGolgi yeast: -5; CYP2C19 inhib: 64*; CYP2C19 act: 0.4; CYP2C9 act: 0.4

How did Cc1cccc(CS(=O)(=O)Cc2ccc(C(=O)NCCCN3CCOCC3)o2)c1 do in these assays?
PostGolgi ctrl: -2; CYP2C9 inhib: 22; PostGolgi yeast: -5; CYP2C19 inhib: 11; CYP2C19 act: 0.9; CYP2C9 act: 0.8

Results for O=C(Nc1nncs1)c1ccc(S(=O)(=O)c2ccccc2)cc1 ?
PostGolgi ctrl: 0; CYP2C9 inhib: 60*; PostGolgi yeast: -8; CYP2C19 inhib: -19; CYP2C19 act: 1.2; CYP2C9 act: 0.4

What do the screens show for `COc1ccc(Oc2c(C=O)c3ccccc3n2C)cc1`?
PostGolgi ctrl: 6; CYP2C9 inhib: -34; PostGolgi yeast: -12; CYP2C19 inhib: 69*; CYP2C19 act: 0.3; CYP2C9 act: 1.3

How did CC(C)N(Cc1ccccc1)C(=O)c1cnc2n(c1=O)CCS2 do in these assays?
PostGolgi ctrl: 0; CYP2C9 inhib: 12; PostGolgi yeast: 6; CYP2C19 inhib: 6; CYP2C19 act: 0.9; CYP2C9 act: 0.9

Results for CCCC(=O)c1c(NC(C)C)cc(C)oc1=O ?
PostGolgi ctrl: 4; CYP2C9 inhib: -122; PostGolgi yeast: 4; CYP2C19 inhib: 8; CYP2C19 act: 0.9; CYP2C9 act: 2.2*

What do the screens show for `Cc1[nH]n(-c2ccc(Cl)cc2)c(=O)c1C=Nc1ccc(S(=O)(=O)N2CCOCC2)cc1`?
PostGolgi ctrl: 14; CYP2C9 inhib: 14; PostGolgi yeast: 5; CYP2C19 inhib: -2; CYP2C19 act: 1; CYP2C9 act: 0.9

What do the screens show for `CCOc1c(CNCCNC(=O)c2nonc2N)cccc1OC`?
PostGolgi ctrl: 13; CYP2C9 inhib: -8; PostGolgi yeast: 0; CYP2C19 inhib: 74*; CYP2C19 act: 0.3; CYP2C9 act: 1.1

How did Cc1ccc(Cn2nc(C)c(NC(=O)c3cc(-c4ccc5c(c4)OCO5)on3)c2C)cc1 do in these assays?
PostGolgi ctrl: 13; CYP2C9 inhib: 53*; PostGolgi yeast: -2; CYP2C19 inhib: 24; CYP2C19 act: 0.8; CYP2C9 act: 0.5

How did CC1Cc2ccccc2N1C(=O)COC(=O)Cn1nnc(-c2ccccc2)n1 (stereo not given) do in these assays?
PostGolgi ctrl: 12; CYP2C9 inhib: 88*; PostGolgi yeast: -4; CYP2C19 inhib: 65*; CYP2C19 act: 0.4; CYP2C9 act: 0.1

Results for O=C1NCCc2c1[nH]c1c(Cl)ccc(Cl)c21 ?
PostGolgi ctrl: 24; CYP2C9 inhib: -143; PostGolgi yeast: 10; CYP2C19 inhib: 6; CYP2C19 act: 0.9; CYP2C9 act: 2.4*

How did Cc1ccccc1Oc1cccc(C(=O)/C(C#N)=C/N(C)C)c1 do in these assays?
PostGolgi ctrl: 2; CYP2C9 inhib: 79*; PostGolgi yeast: 21; CYP2C19 inhib: 89*; CYP2C19 act: 0.1; CYP2C9 act: 0.2

What do the screens show for `COc1cccc(C2=CC(c3cccs3)n3nnnc3N2)c1` (stereo not given)?
PostGolgi ctrl: 10; CYP2C9 inhib: 40; PostGolgi yeast: -6; CYP2C19 inhib: 38; CYP2C19 act: 0.6; CYP2C9 act: 0.6

What do the screens show for `Cc1cc(C)n(C(C)n2nc(C)cc2C)n1`?
PostGolgi ctrl: 7; CYP2C9 inhib: -8; PostGolgi yeast: 4; CYP2C19 inhib: 17; CYP2C19 act: 0.8; CYP2C9 act: 1.1

What do the screens show for `NC(Cc1cccc2nsnc12)C(=O)O` (stereo not given)?
PostGolgi ctrl: 7; CYP2C9 inhib: 6; PostGolgi yeast: 6; CYP2C19 inhib: 2; CYP2C19 act: 1; CYP2C9 act: 0.9

Results for CC(C)Cn1c(=O)c2c(c3ccccc31)OC(C)C(=O)N2 (stereo not given) ?
PostGolgi ctrl: 14; PostGolgi yeast: 2

What do the screens show for `O=C(N/N=C\c1ccc(F)cc1)c1csnn1`?
PostGolgi ctrl: -4; CYP2C9 inhib: 11; PostGolgi yeast: -8; CYP2C19 inhib: 16; CYP2C19 act: 0.8; CYP2C9 act: 0.9

How did O=C(Nc1ccccc1)Nc1cc(Cl)cc(Cl)c1 do in these assays?
PostGolgi ctrl: 56*; CYP2C9 inhib: 16; PostGolgi yeast: 9; CYP2C19 inhib: 13; CYP2C19 act: 0.9; CYP2C9 act: 0.8

Results for O=C1c2ccccc2C(=O)N1Cc1ccc2c(c1)OCO2 ?
PostGolgi ctrl: 8; CYP2C9 inhib: -39; PostGolgi yeast: -2; CYP2C19 inhib: 54*; CYP2C19 act: 0.5; CYP2C9 act: 1.4

What do the screens show for `C=CCc1ccccc1OCC(O)CN1CCN(c2ccccc2F)CC1` (stereo not given)?
PostGolgi ctrl: 11; CYP2C9 inhib: 55*; PostGolgi yeast: 6; CYP2C19 inhib: 66*; CYP2C19 act: 0.3; CYP2C9 act: 0.5

How did Cc1nc2c(-c3ccccc3)c(C)nn2c(C)c1CCC(=O)O do in these assays?
PostGolgi ctrl: 9; CYP2C9 inhib: 24; PostGolgi yeast: -2; CYP2C19 inhib: 27; CYP2C19 act: 0.7; CYP2C9 act: 0.8

What do the screens show for `Cc1ccc(S(=O)(=O)N/N=C\c2ccc(C)o2)cc1`?
PostGolgi ctrl: 2; CYP2C9 inhib: 20; PostGolgi yeast: 17; CYP2C19 inhib: 6; CYP2C19 act: 0.9; CYP2C9 act: 0.8

How did COc1ccc(CNC(=O)CSc2ncn[nH]2)cc1 do in these assays?
PostGolgi ctrl: -3; CYP2C9 inhib: -15; PostGolgi yeast: -1; CYP2C19 inhib: 65*; CYP2C19 act: 0.4; CYP2C9 act: 1.1

How did O=C(COc1ccc(CO)cc1Cl)Nc1ccc(F)cc1 do in these assays?
PostGolgi ctrl: 2; CYP2C9 inhib: 49; PostGolgi yeast: -13; CYP2C19 inhib: 58*; CYP2C19 act: 0.4; CYP2C9 act: 0.5

How did COc1ccccc1NC(=O)COc1ccc(CO)cc1Cl do in these assays?
PostGolgi ctrl: 20; CYP2C9 inhib: 92*; PostGolgi yeast: -14; CYP2C19 inhib: 97*; CYP2C19 act: 0; CYP2C9 act: 0.1
